Results: PubChem BioAssay (EPA / NIEHS)
Results filed as inconclusive are left out. Calls of active or inactive are those of the source. How the source made its calls, unless noted: active means hit-call score of the fitted dose curve at least 0.9, where 1 is the maximum; inactive means score below 0.9.

Key:
[1] = CCTE_Mundy_HCI_Cortical_NOG_NeuriteLength: CCTE's Neurite Outgrowth Assay in rat cortical cells for Neurite Length, Mundy Lab (AID 2284213);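 further: neurites imaged about 48 to 50 h after chemical exposure began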
In short: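 First, rat primary cortical cells were plated and, 2 h later, given test chemical as a 1/10 dilution. Finally, βIII-tubulin immunostaining enabled automated imaging of neurite length.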

[2] = CCTE_Mundy_HCI_Cortical_Synap_Neur_Matur_NeuriteLength: CCTE's Synaptogenesis and Neurite Maturation Assay in rat cortical cells for Neurite Length, Mundy Lab (AID 2284214)
In short: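 Cultures of rat primary cortical cells received chemical at DIV 7 and were fixed at DIV 12, after glial arrest with AraC at DIV 5. Neurite length was measured by automated imaging of MAP2 immunofluorescence.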

[3] = CCTE_Mundy_HCI_Cortical_Synap_Neur_Matur_NeuriteSpotCountPerNeuron: CCTE's Synaptogenesis and Neurite Maturation Assay in rat cortical cells for Neurite Spot Count per Neuron Count, Mundy Lab (AID 2284215)
In short: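 Developing rat cortical neurons, with glia suppressed by AraC, are exposed to chemicals from DIV 7 to DIV 12. Automated fluorescence imaging of MAP2-labelled neurites and synaptophysin puncta yields a count per neuron, normalised against DMSO wells.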

[4] = CCTE_Mundy_HCI_Cortical_Synap_Neur_Matur_SynapseCount: CCTE's Synaptogenesis and Neurite Maturation Assay in rat cortical cells for Synapse Count, Mundy Lab (AID 2284218)
In short: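 Cells were plated, allowed 2 hr to attach, treated with AraC at DIV 5, then exposed to chemicals from DIV 7 until DIV 12. After fixation and MAP2/synaptophysin immunolabelling, synapses per neuron were quantified by automated imaging against DMSO.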

[5] = CCTE_Mundy_HCI_Cortical_Synap_Neur_Matur_NeuriteCount: CCTE's Synaptogenesis and Neurite Maturation Assay in rat cortical cells for Neurite Count, Mundy Lab (AID 2284222);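 further: exposure from day 7 to day 12 in vitro with readout at day 12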
In short: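 Primary rat cortical cells were plated, treated with AraC at DIV 5, then exposed to chemicals from DIV 7 through DIV 12. After fixation and immunostaining for MAP2 and synaptophysin, imaging quantified neurites, with DMSO as the negative control.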

[6] = CCTE_Mundy_HCI_Cortical_Synap_Neur_Matur_CellBodySpotCount: CCTE's Synaptogenesis and Neurite Maturation Assay in rat cortical cells for Cell Body Spot Count, Mundy Lab (AID 2284223)
In short: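 Chemicals were applied to AraC-treated rat primary cortical cells at DIV 7 and measured at DIV 12. Fixed cells were labelled for MAP2, synaptophysin and nuclei, and high-content imaging gave cell body synaptophysin spot counts per neuron relative to DMSO.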

[7] = UKN2_HCS_IMR90_cell_viability: Viability Assessment in the University of Konstanz (UKN) Leist Lab Neural Crest Cell Migration Assay in human induced IMR90 Pluripotent Stem Cells (UKN2) (AID 2284233);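 further: cells exposed to compound for 24 h after a 24 h migration phase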
In short: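 After calcein-AM/Hoechst staining, viability is quantified by high-content fluorescence imaging, relative to DMSO, in iPSC (IMR90)-derived neural crest cells. Exposure lasts 24 h, starting after a 24 h migration period on PLO/laminin/fibronectin coating.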

[8] = CCTE_Mundy_HCI_Cortical_NOG_NeuronCount: CCTE's Neurite Outgrowth Assay in rat cortical cells for Neuron Count, Mundy Lab (AID 2284236; active means hit-call score of the fitted dose curve at least 0.9, where 1 is the maximum;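 further: neurons counted by imaging betaIII-tubulin and Hoechst stained cortical cells; cells exposed to compound for about 48 hours before fixation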)
In short: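 Read-out: neuron number by high-content imaging of betaIII-tubulin (Alexa Fluor-488) and Hoechst-labelled rat primary cortical cells.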

[9] = CCTE_Mundy_HCI_Cortical_NOG_BPCount: CCTE's Neurite Outgrowth Assay in rat cortical cells for Branch Point Count, Mundy Lab (AID 2284237);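 further: branch points counted about two days after chemical exposure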
In short: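 Measured 50.33 h after dosing, this morphology endpoint uses rat primary cortical cultures labelled for betaIII-tubulin. Branch points are quantified by high-content imaging, with DMSO as negative control and baseline.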

[10] = CCTE_Mundy_HCI_hNP1_Casp3_7: CCTE's Caspase-Glo 3/7 Assay in human neuroprogenitor cells for Apoptosis, Mundy Lab (AID 2284240)
In short: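 Apoptosis is scored by activated caspase-3/7 luminescence in WA09-derived neural progenitor cells, measured 26.5 h after chemical dosing. Values represent gain of signal relative to DMSO vehicle.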

[11] = CCTE_Mundy_HCI_hNP1_CellTiter: CCTE's Cell Titer-Glo 2 Assay in human neuroprogenitor cells for Viability, Mundy Lab (AID 2284241; active means hit-call score of the fitted dose curve at least 0.9, where 1 is the maximum)
In short: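 Human neural progenitor cells (hNP1, WA09-derived) were plated on poly-L-ornithine/laminin and grown 40 to 44 hours at 37 °C, 5% CO2 before chemical addition. Twenty-four hours later, ATP was measured by CellTiter-Glo luminescence; loss of signal versus DMSO indicates reduced viability.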

[12] = IUF_NPC2c_oligodendrocyte_migration_120hr: Leibniz Research Institute for Environmental Medicine (IUF) 120-hour Neural Progenitor Cell Migration Assay for Oligodendrocyte Migration (NPC2c) (AID 2284297);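 further: O4-positive oligodendrocyte migration distance divided by radial glia migration distance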
In short: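 Using fetal brain neural progenitor spheres differentiating in N2 medium at 37C, compounds were present for 120 h. Oligodendrocyte migration distance, normalized to radial glia migration, was measured from imaged O4 staining.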

[13] = IUF_NPC2a_radial_glia_migration_120hr: Leibniz Research Institute for Environmental Medicine (IUF) 120-hour Neural Progenitor Cell Migration Assay for Radial Glia Migration (NPC2a) (AID 2284298)
In short: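 Exposure of 0.3 mm primary hNPC spheres runs day 0 to 120 h with a half-volume medium change at day 3. Fixed cells get Hoechst staining; high-content analysis of nuclear positions yields radial glia migration distance per well, compared against DMSO controls.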

[14] = IUF_NPC2a_radial_glia_migration_72hr: Leibniz Research Institute for Environmental Medicine (IUF) 72-hour Neural Progenitor Cell Migration Assay for Radial Glia Migration (NPC2a) (AID 2284299)
In short: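 Single 0.3 mm neurospheres were plated per well in N2 differentiation medium and exposed from the start of differentiation. After 72 hours, brightfield images were taken and radial glia migration from the sphere core edge was measured manually in four directions, averaged per well.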

[15] = IUF_NPC2b_neuronal_migration_120hr: Leibniz Research Institute for Environmental Medicine (IUF) 120-hour Neural Progenitor Cell Migration Assay for Neuron Migration (NPC2b) (AID 2284300)
In short: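 Fetal human NPC spheres migrate on PDL/laminin during 120 h compound treatment; neuronal migration distance, glia-normalized, scored versus DMSO control.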

[16] = IUF_NPC3_neuronal_differentiation_120hr: Leibniz Research Institute for Environmental Medicine (IUF) 120-hour Neuronal Differentiation Assay (NPC3) (AID 2284301)
In short: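 Value is percent TUBB3-positive neurons among Hoechst-stained nuclei in the migration area, scored by trained CNN after 120 h differentiation. Primary hNPC spheres on poly-D-lysine/laminin, N2 medium, continuous dosing from day 0, half-refeed day 3; DMSO reference.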

[17] = IUF_NPC4_neurite_length_120hr: Leibniz Research Institute for Environmental Medicine (IUF) 120-hour Neuronal Morphology Assay for Neurite Length (NPC4) (AID 2284302)
In short: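 Neurite length, the mean in um across TUBB3-stained neurons, is derived by skeletonization of high-content images after 120 h differentiation. Compound exposure, 7 concentrations plus solvent control, ran from plating of hNPC spheres on poly-D-lysine/laminin, with medium half-replaced on day 3.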

[18] = IUF_NPC5_oligodendrocyte_differentiation_120hr: Leibniz Research Institute for Environmental Medicine (IUF) 120-hour Oligodendrocyte Differentiation Assay (NPC5) (AID 2284304; active means hit-call score of the fitted dose curve at least 0.9, where 1 is the maximum;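 further: primary human fetal neural progenitor spheres plated to migrate and differentiate; share of O4-positive cells among Hoechst nuclei found by CNN image analysis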)
In short: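 After plating on poly-D-lysine/laminin, fetal-derived hNPC spheres differentiated for 120 h at 37C in compound-containing N2 medium, refreshed by half on day 3. O4 immunostaining over Hoechst nuclei in the migration zone gave oligodendrocyte percentage relative to DMSO.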

[19] = IUF_NPC2-5_cytotoxicity_72hr: Cytotoxicity Assessment at 72 hours in the Leibniz Research Institute for Environmental Medicine (IUF) Neural Progenitor Cell Migration and Differentiation Assay for Cytotoxicity (NPC2-5) (AID 2284306; active means hit-call score of the fitted dose curve at least 0.9, where 1 is the maximum;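 further: LDH release into supernatant measured by resorufin fluorescence marking membrane damage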)
In short: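 Membrane-integrity cytotoxicity at 72 h, read as LDH-driven resorufin fluorescence in supernatant. hNPC spheres from fetal cortex differentiate on coated plates in N2 medium, 37C, 5% CO2; seven serial compound concentrations plus solvent control (DMSO ≤0.1%).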

[20] = IUF_NPC2-5_cytotoxicity_120hr: Cytotoxicity Assessment at 120 hours in the Leibniz Research Institute for Environmental Medicine (IUF) Neural Progenitor Cell Migration and Differentiation Assay (NPC2-5) (AID 2284307; active means hit-call score of the fitted dose curve at least 0.9, where 1 is the maximum)
In short: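 Membrane-integrity loss is quantified by LDH in supernatant after five days of exposure of migrating, differentiating human fetal NPC spheres; seven serially diluted concentrations are tested with DMSO kept at or below 0.1%.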

[21] = IUF_NPC2-5_cell_number_120hr: Cell Number Assessment at 120 hours in the Leibniz Research Institute for Environmental Medicine (IUF) Neural Progenitor Cell Migration and Differentiation Assay (NPC2-5) (AID 2284308);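 further: count of Hoechst-stained nuclei in migration zone around plated human neural progenitor spheres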
In short: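 Seven-point serial dilutions plus solvent control were applied to plated 0.3 mm hNPC spheres at differentiation start, with medium half-replaced at day 3. Nuclei positive for Hoechst in the migration zone were enumerated at 120 h.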

[22] = IUF_NPC2-5_viability_120hr: Viability Assessment at 120 hours in the Leibniz Research Institute for Environmental Medicine (IUF) Neural Progenitor Cell Migration and Differentiation Assay (NPC2-5) (AID 2284312)
In short: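 Alamar blue resorufin fluorescence read after 5 days of differentiation, with compound present from day 0 and replenished at day 3. Primary hNPC spheres on laminin-coated plates, 37C; seven concentrations plus solvent control, fitted against DMSO.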

[23] = CCTE_Mundy_HCI_iCellGluta_NOG_NeuriteLength: CCTE's Neurite Outgrowth Assay in iCellGluta cells for Neurite Length, Mundy Lab (AID 2284318; active means hit-call score of the fitted dose curve at least 0.9, where 1 is the maximum)
In short: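 Automated high-content imaging of betaIII-tubulin (Alexa Fluor-488) and Hoechst-stained cells gave neurite length, normalized to the DMSO baseline.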

[24] = IUF_NPC1_cytotoxicity_72hr: Cytotoxicity Assessment at 72 hours in the Leibniz Research Institute for Environmental Medicine (IUF) Neural Progenitor Cell Proliferation Assay (NPC1) (AID 2284332; active means hit-call score of the fitted dose curve at least 0.9, where 1 is the maximum;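 further: rising LDH signal means more cytotoxicity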)
In short: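 Membrane-integrity loss is scored from LDH released into the medium, detected as resorufin fluorescence, with activity fitted upward relative to baseline. Test material stays on human fetal-derived progenitor spheres for 72 h.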

[25] = CCTE_Mundy_HCI_iCellGluta_NOG_NeuronCount: CCTE's Neurite Outgrowth Assay in iCellGluta cells for Neuron Count, Mundy Lab (AID 2284340; active means hit-call score of the fitted dose curve at least 0.9, where 1 is the maximum;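 further: cells fixed about 48 h after compound addition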)
In short: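 Neuron count read by automated high-content imaging of Hoechst 33342 and betaIII-tubulin/Alexa Fluor-488 labelling in human iPSC glutamatergic neurons. Activity fitted relative to DMSO.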

[26] = CCTE_Mundy_HCI_iCellGluta_NOG_NeuriteCount: CCTE's Neurite Outgrowth Assay in iCellGluta cells for Neurite Count, Mundy Lab (AID 2284342; active means hit-call score of the fitted dose curve at least 0.9, where 1 is the maximum;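 further: chemical exposure about 48 hours starting 2 hours after plating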)

## CCOP(=O)(OCC)SCSC(C)(C)C
[1]
  AC50: 49.5 µM (active)
[2]
  outcome: inactive
[3]
  outcome: inactive
[4]
  outcome: inactive
[5]
  outcome: inactive
[6]
  outcome: inactive
[7]
  outcome: inactive
[8]
  AC50: 84.1 µM (active)
[9]
  AC50: 62.1 µM (active)
[10]
  outcome: inactive
[11]
  outcome: inactive
[12]
  outcome: inactive
[13]
  AC50: 0.875 µM (active)
[14]
  outcome: inactive
[15]
  outcome: inactive
[16]
  outcome: inactive
[17]
  outcome: inactive
[18]
  outcome: inactive
[19]
  outcome: inactive
[20]
  outcome: inactive
[21]
  outcome: inactive
[22]
  outcome: inactive
[23]
  AC50: 9.83 µM (active)
[24]
  outcome: inactive
[25]
  outcome: inactive
[26]
  AC50: 21.9 µM (active)
